Screening data from PubChem BioAssay.
Keap1 Nrf2 FP – Keap1-Nrf2 protein-protein interaction inhibitors, primary screen, biochemical, fluorescence polarization, single point; inhibition, % at 9.4 µM; Kelch-like ECH-associated protein 1 (Homo sapiens), Q14145; Keap1 Kelch-Nrf2 peptide fluorescence polarization, 1536-well; 340,000 tested, 0.15% active; in the data active = inhibition above about 12%;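 note: human Keap1 Kelch domain with fluorescein labeled Nrf2 9mer peptide probe; higher means more block of Keap1 binding to Nrf2 peptide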
Target sequence (Q14145 whole entry, looked up, the tested form may be a part): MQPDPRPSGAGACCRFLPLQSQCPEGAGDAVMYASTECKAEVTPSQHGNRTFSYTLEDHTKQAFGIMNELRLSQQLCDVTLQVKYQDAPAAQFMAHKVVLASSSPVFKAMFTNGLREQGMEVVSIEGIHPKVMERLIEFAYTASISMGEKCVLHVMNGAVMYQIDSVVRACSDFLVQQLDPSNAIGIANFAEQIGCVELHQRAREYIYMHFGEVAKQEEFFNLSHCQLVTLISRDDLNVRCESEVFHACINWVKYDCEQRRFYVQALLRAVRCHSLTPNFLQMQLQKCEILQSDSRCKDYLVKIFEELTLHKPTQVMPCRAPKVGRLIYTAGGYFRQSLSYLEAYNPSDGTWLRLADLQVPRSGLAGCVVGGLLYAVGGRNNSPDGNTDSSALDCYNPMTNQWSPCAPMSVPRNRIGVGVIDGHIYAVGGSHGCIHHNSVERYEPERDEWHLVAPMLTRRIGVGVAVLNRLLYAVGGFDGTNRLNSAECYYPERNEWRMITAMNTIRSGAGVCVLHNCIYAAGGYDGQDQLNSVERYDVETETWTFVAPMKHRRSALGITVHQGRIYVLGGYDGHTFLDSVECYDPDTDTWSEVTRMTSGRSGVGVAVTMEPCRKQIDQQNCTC
LANA DNA inh – inhibitors of KSHV C-LANA binding to DNA, primary screen, biochemical, fluorescence polarization, FAM-LBS DNA, MBP-C-LANA, single point | Kaposi's sarcoma herpesvirus LANA C-terminal domain (residues 932-1162) DNA binding | inhibition, % at 9 µM | 340,000 tested, 0.078% active;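 active = highest replicate inhibition at or above 60% at 9 µM, even if other replicates fall short; inactive = all replicates below 60% inhibition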
RTF Ca sens act – cardiac RTF calcium sensitivity activators, primary screen, biochemical, IANBD-TnC fluorescence, EC20 calcium | IANBD-labeled TnC RTF fluorescence at EC20 calcium; 0% EC20 calcium, 100% full calcium | Troponin I, cardiac muscle (Homo sapiens) + Troponin T, cardiac muscle (Homo sapiens) + … | 340,000 tested, 0.24% active | activation, % at 7.2 µM;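 active = activation above the mean over all tested compounds plus 3 SD, cut at about 30% in these data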;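 note: rise in fluorescence read as greater calcium sensitivity of cardiac thin filaments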
Cardiac RTF inh – cardiac RTF calcium sensitivity inhibitors, primary screen, biochemical, IANBD-TnC fluorescence, EC70 calcium | Troponin I, cardiac muscle (Homo sapiens) + Troponin T, cardiac muscle (Homo sapiens) + … | IANBD-labeled cardiac RTF, Ca2+ fluorescence | inhibition, % at 7.15 µM | 340,000 tested, 0.12% active | AID 493244, 2011;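 active = inhibition above the mean inhibition of all tested compounds plus 3 SD, cut at about 17% in these data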;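 note: assay run at fixed EC70 calcium of 1.6 mM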
LANA-H2B inh – blockers of LANA interaction with H2A/H2B – biochemical, FP readout, HTS, primary screen | AID 2629, 2010 | 320,000 tested, 0.6% active | cell-free LANA-H2A/H2B peptide, fluorescence polarization | inhibition, % (concentration not given with the values) | Protein LANA1 (Human herpesvirus 8 type P (isolate GK18)), Q9QR71; in the data active = inhibition mostly above about 10%, no sharp cut-off; inactive = mostly below about 6.7%
A number is an active result; n = inactive; x = not tested or not shown; + = active, no number; ! = not confirmed by another sample. A selection: hits, their analogues and other compounds. The true share with any hit is near 1%.

SMILES | Keap1 Nrf2 FP | LANA DNA inh | RTF Ca sens act | Cardiac RTF inh | LANA-H2B inh
CCCN1C(=O)S/C(=C\c2ccc(N3CCOCC3)o2)C1=O | n | n | 171 | n | n
O=C(Nc1ccc(F)c(Cl)c1)C1CC(=O)N(Cc2ccco2)C1 (stereo not given) | n | n | n | n | +
COc1ccc(NS(=O)(=O)c2cccc(C(=O)N3CCCC3)c2)cc1 | n | n | n | n | n
Cc1cccc(-c2nc3c(c(SCC(=O)N4CCOCC4)n2)Cc2c(CO)cnc(C)c2O3)c1 | n | n | n | n | 18
CN(CC(=O)Nc1ccc(F)cc1)C(=O)c1cccc(NS(=O)(=O)c2ccccc2)c1 | n | n | n | n | n
O=C1c2cccc3c(O)ccc(c23)C(=O)N1Cc1ccccc1 | n | 92 | 957 | n | n
Oc1ccc(C2C=C(c3ccc(F)cc3)Nc3ncnn32)cc1 (stereo not given) | n | n | n | n | x
CN1C=CC2=C(C#N)C(N)C(C#N)(C#N)C(c3ccccc3)C2C1 (stereo not given) | n | n | 39.9 | n | n
C[C@H]1O[C@H]1P(=O)(O)O | n | n | n | n | 33.4
COc1ccccc1CCC(=O)OCC(=O)N1c2ccccc2NC(=O)C1(C)C | n | n | n | n | x
COc1cc(CN2CCC(Cc3ccccc3)CC2)cc(OC)c1OC | n | n | n | n | n
CC(C)c1nnc(NC(=O)CCC(=O)NCc2cccs2)s1 | n | n | n | n | 18
CC(C)c1ccccc1NC(=O)C1C2C=CC(C2)C1C(=O)O (stereo not given) | n | n | n | n | n
CCN1/C(=C\C=C(C(C)=O)C(C)=O)Sc2ccccc21 | n | n | 78 | n | n
O=P(Cc1cccc2ccccc12)(c1ccccc1)c1ccccc1 | n | n | n | n | x
O=C(c1cccn2c(=O)c3cc4ccccc4cc3nc12)N1CCN(c2ccccc2)CC1 | x | x | x | x | 13
Cc1cc(CNC(=O)[C@H]2C[C@@H]2[C@H](NP(=O)(c2ccccc2)c2ccccc2)c2ccccc2)nn1C | x | x | x | x | 24
Cc1ccc(C)c(S(=O)(=O)Nc2cc(SCC(=O)O)c(O)c3ccccc23)c1 | 61.2 | n | n | n | n
COc1ccc2c(Cl)c(C(=O)N/N=C3\CCCC(=O)C3)sc2c1 | n | n | 41 | n | n
CCOc1ccc(N(CC(=O)NCC2CCCO2)C(=O)CCC(=O)Nc2nccs2)cc1 (stereo not given) | n | n | n | n | n
Cc1ccsc1CN(C(=O)c1ccccc1)C1CCS(=O)(=O)C1 (stereo not given) | n | n | n | n | n
CCOC(=O)C1=C(C(=O)OCC)c2ccc(OC)c(OC)c2C1 | n | n | n | n | x
O=C(NC1CCCCC1)c1ccc(NS(=O)(=O)c2cccc3cccnc23)cc1 | n | n | n | n | n
N/C(Cc1ccccc1Sc1ccccc1)=N\O | n | n | n | n | n
CCN(CC(=O)Nc1ccc(NC(C)=O)cc1)C(=O)c1ccc2c(c1)OCCO2 | n | n | n | n | n
SMILES | Keap1 Nrf2 FP | LANA DNA inh | RTF Ca sens act | Cardiac RTF inh | LANA-H2B inh
O=C(c1cccc2ccccc12)N1CCCCC1 | n | n | n | n | 11
CCCCc1ccc(NC(=O)CSCc2cc(=O)[nH][nH]2)cc1 | n | n | n | n | n
CC(=O)COc1c(-c2ccco2)oc2ccccc2c1=O | n | n | n | n | n
O=C(Cc1ccc(NC(=O)C2CCN(C(=O)C3CCCCC3)CC2)cc1)Nc1ccc(C(=O)N2CCOCC2)cc1 | n | n | n | n | x
CCOc1ccc(N2C(=O)C3ON(c4ccccc4)C(c4ccco4)C3C2=O)cc1 (stereo not given) | n | n | n | n | 11.4
COc1cc(OC)c(NC(=O)c2cc3ccccc3cc2O)cc1Cl | n | n | 32 | n | x
Nc1nc(-c2ccccc2)c(-c2ccccc2)o1 | n | n | n | n | 28.9
COC(=O)C(Cc1ccccc1)NC(=O)c1ccc(NS(=O)(=O)c2ccc3[nH]c(=O)[nH]c3c2)cc1 (stereo not given) | n | n | n | n | 28.8
CC1=C([N+](=O)[O-])C(c2ccccc2)NC(=O)N1 (stereo not given) | n | n | n | n | n
CCCCNC(=O)CNC(=S)N(CCCN1CCOCC1)Cc1cccs1 | n | n | n | n | n
O=C(O)CN1C(=O)/C(=C\c2cc(Br)ccc2OCc2ccc([N+](=O)[O-])cc2)SC1=S | n | 78 | n | n | n
O=c1ccc2c(-c3ccccc3)c3ccc(O)cc3oc-2c1 | 98 | 142 | + | n | 61
COc1ccc(/C=C2\N=C(C(C)(C)C)OC2=O)c(OC)c1 | n | n | n | n | n
C=CCOC(=O)C1=C(C)NC(=S)NC1c1cccs1 (stereo not given) | n | n | n | n | n
COc1cc(/C=C2\SC(=O)N(CCNC(=O)c3sc4cc(F)ccc4c3Cl)C2=O)cc(OC)c1OC | n | n | n | n | 15.2
Cc1cccc(C(=O)Nc2sc3c(c2C(=O)O)CCCC3)c1 | n | n | n | n | n
O=C(C1=C(O)C(=O)N(CCc2ccccc2)C1c1ccncc1)c1cc2ccccc2o1 (stereo not given) | n | n | n | n | n
NCCc1cnc[nH]1 | n | n | n | n | 22!
COc1ccc(OC)c(-c2cc(C(=O)N/N=C/c3ccc(F)cc3)c3ccccc3n2)c1 | x | x | x | x | n
C=Cc1cc2c(cc1O)CCC1C2CCC2(C)C(O)CCC12 (stereo not given) | n | n | n | n | x
C=CCn1c(SCc2c(C)noc2C)nc2sc(C)c(C)c2c1=O | n | n | n | n | 55.7
COc1ccc(-c2sc3ccc(N4CCOCC4)cc3c2C#CCCO)cc1 | n | n | n | n | n
N#C/C(=C\c1ccc(O)c(O)c1)C(=O)c1ccc(O)c(O)c1 | n | 69 | n | n | n
Cc1cc(C(=O)NC(CC(C)C)C(=O)O)cc(C)c1[N+](=O)[O-] (stereo not given) | n | n | n | n | 25.1
C=CCOc1ccc(/C(O)=C2/C(=O)C(=O)N(CCCN3CCOCC3)C2c2ccc(OC)cc2)cc1 (stereo not given) | n | n | n | n | 16
COc1ccc(C2C(C#N)=C(N)SC(N)=C2C#N)cc1OC | n | n | 36 | n | n
COc1ccc(-c2cc(C(F)(F)F)nc(SCCC(=O)NCc3ccccc3)n2)cc1 | n | n | n | n | 32
